Experimental findings from PubChem BioAssay (Tox21) are described below.

“And” between values parts separate entries of the source, which are not always exact repeats. Equal entries are not always repeated. Records with an inconclusive call do not appear. Where a call stands in place of a potency, no number is given. More than one record can exist for a structure, and the calls need not agree. The source made the active and inactive calls. Calls follow the shape of the dose curve; as a rule, active = well fitted curve in the direction sought with a large enough effect in the repeat runs; inconclusive = weak or mixed curves; inactive = no such curve, though single readings can be large; an effect the other way counts as inactive or inconclusive.

Nuclear receptor subfamily 1 group I member 2 (Rattus norvegicus), sequence (Q9R1A7 whole entry, looked up): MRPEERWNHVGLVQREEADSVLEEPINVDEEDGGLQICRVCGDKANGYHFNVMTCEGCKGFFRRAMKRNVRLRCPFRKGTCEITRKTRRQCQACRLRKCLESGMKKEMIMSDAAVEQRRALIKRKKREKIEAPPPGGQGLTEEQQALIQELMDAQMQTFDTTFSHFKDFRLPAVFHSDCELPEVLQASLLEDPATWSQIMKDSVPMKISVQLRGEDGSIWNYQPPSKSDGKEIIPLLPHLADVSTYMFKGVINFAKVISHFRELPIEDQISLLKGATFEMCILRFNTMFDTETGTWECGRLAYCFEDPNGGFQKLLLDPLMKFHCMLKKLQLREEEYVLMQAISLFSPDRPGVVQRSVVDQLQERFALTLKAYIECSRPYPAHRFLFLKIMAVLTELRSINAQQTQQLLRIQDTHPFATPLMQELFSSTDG

Tested on in one assay: not listed separately
In words: Caspase-3/7 induction in HepG2 cells by small molecules, qHTS cell viability counter screen (AID 1346981). Also: nearly all actives have a fitted effect of over 30% in size. The note with it: CellTiter-Fluor fluorescence, 17 h; series mostly up to 92.4 µM; activity change, negative = cytotoxicity: at the top concentration. Put shortly: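 Multiplexed with the caspase-3/7 assay: HepG2 cells, 16 hr compound treatment, CellTiter-Fluor viability detection by fluorescence.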
With `CN(C)CCC(c1ccccc1)c1ccccn1` (stereo unspecified), the Potency result was “inactive”.
The same measure, in the same setting: for `O=c1[nH]c(=O)n([C@H]2C[C@H](O)[C@@H](CO)O2)cc1Br` the value was “inactive”; for `OCCOCCOCCO`, “inactive”.
Regarding `CC(=O)OCC(=O)[C@@]12N=C(C)O[C@@H]1C[C@H]1[C@@H]3CCC4=CC(=O)C=C[C@]4(C)[C@H]3[C@@H](O)C[C@@]12C`, the Potency entry was “inactive”.
With `O=C(O)c1ccc2c(c1)C(=O)OC2=O`, the Potency result is “inactive”.
Regarding `OC[C@H]1O[C@@](CO)(O[C@H]2O[C@H](CO)[C@@H](O)[C@H](O)[C@H]2O)[C@@H](O)[C@@H]1O`, the Potency entry was “inactive”.
The same measure, in the same setting: for `Cc1ccc(N(C)C)cc1` the value was “inactive”; for `O=C(OCCOCCOC(=O)c1ccccc1)c1ccccc1`, “inactive”.
On to `O=C(Oc1ccccc1)c1ccccc1`, for which the “activity change, negative = cytotoxicity” value is -1.57% (inactive).
Consider `CC(C)(N)CO`, for which the Potency result is “inactive”.
`OCc1cccnc1`: the Potency entry is “inactive”.
For `CCCC(C)=O`, the Potency result is “inactive”.
Same read-out and setting: for `CCCCC(CC)COC(=O)CCCCC(=O)OCC(CC)CCCC` (stereo unspecified) the value was “inactive”; for `CCCCCC/C(C=O)=C\c1ccccc1`, “inactive”.
Consider `Cc1ccc(S(N)(=O)=O)cc1`, for which the “activity change, negative = cytotoxicity” value was -1.28% (inactive).
Consider `FC(F)(F)c1ccc(Cl)c(Cl)c1`, for which the Potency entry is “inactive”.
As for `C[Si](O[Si](C)(C)C)O[Si](C)(C)C`, the “activity change, negative = cytotoxicity” value is 0.249% (inactive).
As to `C=C(C)C(=O)Nc1ccc(Cl)c(Cl)c1`, the “activity change, negative = cytotoxicity” value was -10.6% (inactive).
`CCCCC(CC)COC(=O)CS` (stereo unspecified): the Potency entry was “inactive”.
Regarding `COS(C)(=O)=O`, the Potency entry is “inactive”.
Take `CC(c1cc2ccccc2s1)N(O)C(N)=O` (stereo unspecified): the Potency result is “inactive”.
Take `Cc1cc(C)c(C)cc1C`: the “activity change, negative = cytotoxicity” value is -8.58% (inactive).
Consider `CCCCOC(=O)COc1ccc(Cl)cc1Cl`, for which the Potency entry is “inactive”.
As for `Oc1cccc2ccccc12`, the Potency entry is “inactive”.
`CC1CCC2CC1C2(C)C` (stereo unspecified): the Potency result is “inactive”.
As to `CCCCCOC(C)=O`, the Potency result was “inactive”.
For the molecule `CCCCCC(N)=O`, the Potency entry is “inactive”.
For `C=CCOC(=O)c1ccccc1C(=O)OCC=C`, the Potency result was “inactive”.
On the same count and under the same terms, for `OCC(CO)(CBr)CBr` the value was “inactive”.
For the molecule `O=c1[nH]c(=O)n([C@H]2CCCO2)cc1F`, the Potency result was “inactive”.
On the same count and under the same terms, for `CCCCN(CCCC)CCCC` the value was “inactive”; for `C=CCNC(N)=S`, “inactive”; for `COc1cc(Cc2cnc(N)nc2N)cc(OC)c1OC`, “inactive”.
As for `O=C1CCC(N2C(=O)c3ccccc3C2=O)C(=O)N1` (stereo unspecified), the Potency result was “inactive”.
Still for that read-out and setting: for `C=C(C)C(=O)OCCOCCOCCOC(=O)C(=C)C` the value was “inactive”.
Regarding `CCC(O)OCCCOC` (stereo unspecified), the “activity change, negative = cytotoxicity” value was 3.98% (inactive).
For `CN(C)CCCN`, the Potency result was “inactive”.
In the case of `CCc1cccc(C)c1N`, the Potency result is “inactive”.

For a further assay, the target named is Nuclear receptor subfamily 1 group I member 2 (Homo sapiens) (UniProt O75469). The experiment in a line: Human pregnane X receptor (PXR) small molecule agonists, qHTS assay (AID 1346982). Also: nearly all actives have a fitted effect of over 35% in size. Also: potency is read from the fitted curve at half-maximal effect. The note with it: PXR-Luc HepG2, CYP3A4 luciferase reporter, 24 h; series mostly up to 92.4 µM; activation: at the top concentration. Put shortly: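 We seeded PXR-Luc HepG2 cells in assay medium containing 5% charcoal-stripped FBS, added compounds 5 hr later, incubated 24 hr, and read luminescence with ONE-Glo reagent.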
Nuclear receptor subfamily 1 group I member 2 (Homo sapiens), sequence (O75469 whole entry, looked up): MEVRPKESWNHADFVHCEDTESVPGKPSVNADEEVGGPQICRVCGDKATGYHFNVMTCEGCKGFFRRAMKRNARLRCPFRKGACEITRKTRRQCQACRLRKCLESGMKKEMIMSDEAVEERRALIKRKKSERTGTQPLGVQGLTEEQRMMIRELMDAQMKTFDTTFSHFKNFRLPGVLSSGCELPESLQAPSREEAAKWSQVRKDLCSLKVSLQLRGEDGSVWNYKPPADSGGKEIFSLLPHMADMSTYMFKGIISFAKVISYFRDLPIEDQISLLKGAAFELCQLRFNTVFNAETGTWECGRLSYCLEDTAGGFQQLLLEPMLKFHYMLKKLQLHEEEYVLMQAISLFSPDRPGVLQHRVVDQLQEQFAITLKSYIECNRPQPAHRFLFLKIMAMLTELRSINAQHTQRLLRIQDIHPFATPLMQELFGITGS
`O=c1[nH]c(=O)n([C@H]2C[C@H](O)[C@@H](CO)O2)cc1Br`: the Potency was 12.4 µM (active) and inactive.
Take `OCCOCCOCCO`: the Potency is 63.4 µM (active) and inactive.
On the same count and under the same terms, for `CC(=O)OCC(=O)[C@@]12N=C(C)O[C@@H]1C[C@H]1[C@@H]3CCC4=CC(=O)C=C[C@]4(C)[C@H]3[C@@H](O)C[C@@]12C` the value was 17.2 µM (active).
Consider `O=C(O)c1ccc2c(c1)C(=O)OC2=O`, for which the “activation” value was 6.19% (inactive).
In the case of `OC[C@H]1O[C@@](CO)(O[C@H]2O[C@H](CO)[C@@H](O)[C@H](O)[C@H]2O)[C@@H](O)[C@@H]1O`, the Potency result is “inactive and 27.3 µM (active)”.
For `Cc1ccc(N(C)C)cc1`, the “activation” value was 17.2% (inactive).
Turning to `O=C(OCCOCCOC(=O)c1ccccc1)c1ccccc1`, the Potency result is “inactive”.
In the case of `O=C(Oc1ccccc1)c1ccccc1`, the Potency entry is “inactive”.
Regarding `CC(C)(N)CO`, the Potency is 60.9 µM (active) and inactive.
Still for that read-out and setting: for `CCCC(C)=O` the value was “inactive”.
`CCCCC(CC)COC(=O)CCCCC(=O)OCC(CC)CCCC` (stereo unspecified): the “activation” value is -5.84% (inactive).
Consider `CCCCCC/C(C=O)=C\c1ccccc1`, for which the Potency entry was “inactive”.
Regarding `Cc1ccc(S(N)(=O)=O)cc1`, the Potency result was “inactive”.
Still for that read-out and setting: for `FC(F)(F)c1ccc(Cl)c(Cl)c1` the value was “inactive”; for `C[Si](O[Si](C)(C)C)O[Si](C)(C)C`, “inactive”; for `C=C(C)C(=O)Nc1ccc(Cl)c(Cl)c1`, 61.8 µM (active) and 54.3 µM (active).
On to `CCCCC(CC)COC(=O)CS` (stereo unspecified), for which the “activation” value was 11% (inactive).
Turning to `COS(C)(=O)=O`, the Potency result is “inactive”.
In the case of `CC(c1cc2ccccc2s1)N(O)C(N)=O` (stereo unspecified), the Potency was 34.4 µM (active) and inactive.
As for `Cc1cc(C)c(C)cc1C`, the Potency result was “inactive”.
In the case of `CCCCOC(=O)COc1ccc(Cl)cc1Cl`, the Potency result is “inactive”.
Regarding `CC1CCC2CC1C2(C)C` (stereo unspecified), the Potency entry was “inactive”.
For the molecule `CCCCCOC(C)=O`, the Potency entry is “inactive”.
The same measure, in the same setting: for `CCCCCC(N)=O` the value was “inactive”; for `C=CCOC(=O)c1ccccc1C(=O)OCC=C`, “inactive”; for `OCC(CO)(CBr)CBr`, “inactive”.
On to `O=c1[nH]c(=O)n([C@H]2CCCO2)cc1F`, for which the Potency result was “inactive”.
With `CCCCN(CCCC)CCCC`, the Potency entry was “inactive”.
As to `C=CCNC(N)=S`, the “activation” value was 7.83% [at 42.5 µM] (inactive).
Turning to `O=C1CCC(N2C(=O)c3ccccc3C2=O)C(=O)N1` (stereo unspecified), the Potency entry was “inactive”.
On the same count and under the same terms, for `C=C(C)C(=O)OCCOCCOCCOC(=O)C(=C)C` the value was “inactive”.
Turning to `CCC(O)OCCCOC` (stereo unspecified), the Potency is 11.1 µM (active) and inactive.
Same read-out and setting: for `CN(C)CCCN` the value was “inactive”; for `CCc1cccc(C)c1N`, 59.2 µM (active) and inactive.

The target in the next assay is Nuclear receptor subfamily 1 group I member 2 (Rattus norvegicus) (UniProt Q9R1A7). In words: Rat pregnane X receptor (rPXR) activation by small molecules, qHTS assay (AID 1346983). Also: nearly all actives have a fitted effect of over 20% in size. Also: potency is read from the fitted curve at half-maximal effect. The note with it: rPXR luciferase reporter cells, One-Glo luminescence, 24 h; max activation: stronger effect = higher value. The method, boiled down:
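Luminescent readout (One-Glo luciferase, 30 min room temperature) followed 24 hr compound treatment at 37 C of rPXR cells plated 2,000 per well and preincubated 5hr; qHTS format with compounds delivered in DMSO.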
On to `CN(C)CCC(c1ccccc1)c1ccccn1` (stereo unspecified), for which the max activation was -3.67% (inactive).
For `O=c1[nH]c(=O)n([C@H]2C[C@H](O)[C@@H](CO)O2)cc1Br`, the Potency is 4.47 µM (active).
In the case of `OCCOCCOCCO`, the max activation is -2.18% (inactive).
On to `CC(=O)OCC(=O)[C@@]12N=C(C)O[C@@H]1C[C@H]1[C@@H]3CCC4=CC(=O)C=C[C@]4(C)[C@H]3[C@@H](O)C[C@@]12C`, for which the Potency was 15.8 µM (active).
`OC[C@H]1O[C@@](CO)(O[C@H]2O[C@H](CO)[C@@H](O)[C@H](O)[C@H]2O)[C@@H](O)[C@@H]1O`: the max activation is 0.408% (inactive).
With `CC(c1cc2ccccc2s1)N(O)C(N)=O` (stereo unspecified), the max activation is 1.87% (inactive).
As to `CCCCCC(N)=O`, the max activation was -0.768% (inactive).
For `O=c1[nH]c(=O)n([C@H]2CCCO2)cc1F`, the max activation is -0.0643% (inactive).
For the molecule `C=CCNC(N)=S`, the max activation was -2.6% (inactive).
